Rows were chosen to be rich in hits. Some 2.9% of all compounds tested hit in one or more screens of this group.
PAFAH2 FP inh – PAFAH2 enzyme inhibitors, primary screen, biochemical, fluorescence polarization, human; Platelet-activating factor acetylhydrolase 2, cytoplasmic (Homo sapiens), Q99487; recombinant PAFAH2, FP-rhodamine activity probe; inhibition, % at 3.39 µM; 340,000 tested, 0.99% active; AID 492956, 2010;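 active = inhibition above the mean over all tested compounds plus 3 SD, cut at about 30% in these data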;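 note: inhibitors block probe labeling of enzyme so polarization drops; 0% = enzyme with DMSO and 100% = wells lacking PAFAH2 protein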
PAFAH1B2 inh – PAFAH1B2 enzyme inhibitors, primary screen, biochemical, fluorescence polarization, human. Platelet-activating factor acetylhydrolase IB subunit alpha2 (Homo sapiens), P68402. recombinant PAFAH1B2, FP-rhodamine activity probe. inhibition, % at 3.39 µM. 340,000 tested, 1.2% active. AID 492953, 2010;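 active = inhibition above the mean of all tested compounds plus 3 SD, cut at about 24% in these data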;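 note: 0% = enzyme with DMSO and 100% = wells lacking PAFAH1B2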
Target sequence (P68402 whole entry, looked up): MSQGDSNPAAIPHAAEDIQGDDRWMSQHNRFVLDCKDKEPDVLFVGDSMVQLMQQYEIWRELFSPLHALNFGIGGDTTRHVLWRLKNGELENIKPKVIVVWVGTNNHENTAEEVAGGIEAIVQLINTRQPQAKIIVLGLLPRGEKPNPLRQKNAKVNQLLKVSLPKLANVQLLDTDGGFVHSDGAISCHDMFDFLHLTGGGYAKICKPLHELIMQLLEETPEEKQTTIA
ZTA DNA inh – counter-screen for EBNA-1 inhibitors: inhibitors of Epstein-Barr virus ZTA. P03206. ZTA-DNA binding, fluorescence polarization. inhibition, % at 11 µM. 320,000 tested, 0.15% active. AID 2234; in the data active = inhibition above about 33%
pPAFAH FP inh – pPAFAH enzyme inhibitors, primary screen, biochemical, fluorescence polarization, human. Platelet-activating factor acetylhydrolase (Homo sapiens), Q13093. recombinant pPAFAH, FP-rhodamine probe fluorescence polarization. inhibition, % at 3.39 µM. 330,000 tested, 1.5% active;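 active = inhibition above the mean inhibition across the screen plus 3 SD, cut at about 25% in these data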;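 note: inhibitors block binding of the rhodamine activity-based probe so polarization drops; 0% = enzyme with DMSO and 100% = wells lacking pPAFAH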
EBNA-1 inh – EBNA-1 DNA-binding inhibitors, primary screen, biochemical, fluorescence polarization; inhibition, % at 14.8 µM; 300,000 tested, 0.34% active; AID 1950, 2009; in the data active = inhibition above about 28%
PAFAH1B3 FP inh – PAFAH1B3 enzyme inhibitors, primary screen, biochemical, fluorescence polarization, human. recombinant PAFAH1B3, FP-rhodamine probe. inhibition, % at 3.39 µM. 340,000 tested, 0.28% active. AID 492972, 2010;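 active = inhibition above the screen-wide average of all tested compounds plus 3 SD, cut at about 25% in these data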;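 note: 0% = enzyme with DMSO only and 100% = wells lacking PAFAH1B3 protein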
Target sequence (Q15102 whole entry, looked up): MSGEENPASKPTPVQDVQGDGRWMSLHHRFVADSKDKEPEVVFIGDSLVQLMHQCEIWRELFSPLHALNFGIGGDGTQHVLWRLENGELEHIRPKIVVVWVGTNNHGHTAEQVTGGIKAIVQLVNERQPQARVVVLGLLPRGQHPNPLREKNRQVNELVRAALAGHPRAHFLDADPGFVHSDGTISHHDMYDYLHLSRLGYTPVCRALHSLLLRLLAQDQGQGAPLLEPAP
The depositor's hits bear a star.

How did Cc1ccccc1CSc1nc2c(c(=O)[nH]1)CCCC2 do in these assays?
ZTA DNA inh: 5; pPAFAH FP inh: 51*; EBNA-1 inh: 4

How did CSCCC(NC(=O)COc1ccccc1)C(=O)NCCOc1ccccc1 (configuration not stated) do in these assays?
PAFAH2 FP inh: -3; PAFAH1B2 inh: 12; ZTA DNA inh: -20; pPAFAH FP inh: -1; PAFAH1B3 FP inh: 6

How did CN(Cc1ccccc1)C(=O)CSc1cc(=O)n(C)c2ccccc12 do in these assays?
PAFAH2 FP inh: 7; PAFAH1B2 inh: -3; ZTA DNA inh: -1; pPAFAH FP inh: 29*; EBNA-1 inh: 6; PAFAH1B3 FP inh: 3

Results for O=C(O)C1Nc2ccc(OC(F)(F)F)cc2C2C=CCC12 (configuration not stated) ?
ZTA DNA inh: 3; pPAFAH FP inh: 61*; EBNA-1 inh: 3

Results for COc1ccc(O)c(/C=N/Nc2nc3ccccc3[nH]2)c1 ?
PAFAH2 FP inh: -6; PAFAH1B2 inh: 9; ZTA DNA inh: 2; pPAFAH FP inh: 6; EBNA-1 inh: 12; PAFAH1B3 FP inh: 2

How did COc1cc(CNCc2ccncc2)cc(Br)c1OCc1ccccc1F do in these assays?
PAFAH2 FP inh: -7; PAFAH1B2 inh: -1; ZTA DNA inh: 6; pPAFAH FP inh: 3; EBNA-1 inh: 6; PAFAH1B3 FP inh: 10

How did CCCCNC(=O)C1CC(c2cccc(F)c2)=NO1 (configuration not stated) do in these assays?
PAFAH2 FP inh: 4; PAFAH1B2 inh: 6; ZTA DNA inh: 2; pPAFAH FP inh: 5; EBNA-1 inh: 5; PAFAH1B3 FP inh: 6

What do the screens show for `COc1ccc(OC)c(C2Nc3c(Cl)ccc(C(=O)O)c3C3C=CCC32)c1` (configuration not stated)?
PAFAH2 FP inh: 4; PAFAH1B2 inh: 2; ZTA DNA inh: 10; pPAFAH FP inh: 25*; EBNA-1 inh: 7; PAFAH1B3 FP inh: 2

Results for COC(=O)Cc1cc(=O)[nH]c(Nc2nc3ccccc3o2)n1 ?
PAFAH2 FP inh: 19; PAFAH1B2 inh: 3; ZTA DNA inh: -3; pPAFAH FP inh: 28*; EBNA-1 inh: 10; PAFAH1B3 FP inh: 11

Results for C=C[C@]1(C)C=C2CC[C@H]3[C@@](C)(CCC[C@@]3(C)C(=O)O)[C@@H]2CC1 ?
PAFAH2 FP inh: 9; PAFAH1B2 inh: 48*; pPAFAH FP inh: 4; PAFAH1B3 FP inh: 0

Results for N#Cc1c(Nc2ccccc2)sc(C(=O)C2CC2)c1N ?
PAFAH2 FP inh: 1; PAFAH1B2 inh: 28*; ZTA DNA inh: 8; pPAFAH FP inh: 8; EBNA-1 inh: 2; PAFAH1B3 FP inh: 6

What do the screens show for `NC(=O)c1ccc(NC(=O)COC(=O)c2ccc3c(c2)OCCO3)cc1`?
PAFAH2 FP inh: 18; PAFAH1B2 inh: 5; ZTA DNA inh: 8; pPAFAH FP inh: 0; EBNA-1 inh: -1; PAFAH1B3 FP inh: 11

Results for C/C(=N\NC(=O)c1ccc(C)cc1C)c1ccc2c(c1)OCO2 ?
PAFAH2 FP inh: -6; PAFAH1B2 inh: 2; ZTA DNA inh: -3; pPAFAH FP inh: 0; EBNA-1 inh: -7; PAFAH1B3 FP inh: 4

Results for Cc1ccc(/C=[N+](/C)[O-])cc1 ?
PAFAH2 FP inh: 3; PAFAH1B2 inh: 6; ZTA DNA inh: -5; pPAFAH FP inh: 7; EBNA-1 inh: -7; PAFAH1B3 FP inh: 7

Results for COc1cc(C2c3cc4c(cc3OC(C)(N3CCCC3)C2C)OCO4)cc(OC)c1OC (configuration not stated) ?
PAFAH2 FP inh: -2; PAFAH1B2 inh: 4; PAFAH1B3 FP inh: 7

Results for Cc1c(NC(=O)COC(=O)C23CC4CC(CC(Br)(C4)C2)C3)c(=O)n(-c2ccccc2)n1C ?
PAFAH2 FP inh: 5; PAFAH1B2 inh: 26*; ZTA DNA inh: -1; pPAFAH FP inh: 2; EBNA-1 inh: 14; PAFAH1B3 FP inh: 11

Results for Cn1c(NCCCO)nc2c(c1=O)C1(CCCCC1)Cc1ccccc1-2 ?
PAFAH2 FP inh: 0; PAFAH1B2 inh: 19; ZTA DNA inh: 8; pPAFAH FP inh: -1; EBNA-1 inh: -11; PAFAH1B3 FP inh: 5

High-throughput results (PubChem BioAssay)
